The structures appear in SMILES notation.

The first assay in a line: reducers of polyQ inclusions in PC12 cells, cell-based, NGF-treated PC12, GFPQ80 (AID 1614).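 Note: lower means fewer inclusions and 0 means no inclusions at all.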 The following applies: PC12 NGF-treated GFP-polyQ80 inclusion reduction.
`CC1=C(C(=O)O)N2C(=O)[C@@H](NC(=O)[C@H](N)C3=CCC=CC3)[C@H]2SC1`: the inclusion score turned out to be 2.
Still for that read-out and setting: the same measure for `CN1CCCN=C1COC(=O)C(O)(c1ccccc1)C1CCCCC1` (stereo unspecified): 2.
Molecule `CNC[C@H](O)c1cccc(O)c1` returned an inclusion score of 2.
Still for that read-out and setting: the figure for `COc1ccc(CN(CCN(C)C)c2ncccn2)cc1` is 2.
On the same count and under the same terms, the same measure for `N=C(N)N`: 2; for `CC(=O)N[C@@H](CS)C(=O)O`: 2; for `NCCCC(=O)O`: 2.
`CO[C@@H]1[C@@H](OC(N)=O)[C@@H](O)[C@H](Oc2ccc3c(O)c(NC(=O)c4ccc(O)c(CC=C(C)C)c4)c(=O)oc3c2C)OC1(C)C` displayed an inclusion score of 2.
Same read-out and setting: the same measure for `CC1(C)S[C@@H]2[C@H](NC(=O)C(C(=O)O)c3ccccc3)C(=O)N2[C@H]1C(=O)O` (stereo partly specified): 2; for `OC[C@H]1O[C@@H](O[C@@H]2[C@@H](CO)O[C@](O)(CO)[C@H]2O)[C@H](O)[C@@H](O)[C@H]1O`: 2; for `NC[C@H](O)c1ccc(O)c(O)c1`: 2.
`NC(=O)NC(=O)Cc1ccccc1` registered an inclusion score of 2.
Still for that read-out and setting: the same measure for `S=P(N1CC1)(N1CC1)N1CC1`: 1.5; for `CN(C)/N=N/c1nc[nH]c1C(N)=O`: 2.
Same read-out and setting: the figure for `NC(=O)NO` is 2.
In turn, `O=C(O)P(=O)(O)O` came in with an inclusion score of 2.
Same read-out and setting: the figure for `Nc1c2c(nc3ccccc13)CCCC2O` (stereo unspecified) is 2; for `O=c1cc[nH]c(=S)[nH]1` it is 2; for `Cc1c(C(N)=O)cc([N+](=O)[O-])cc1[N+](=O)[O-]` it is 2.
Still for that read-out and setting: the figure for `COc1ccc(C2C(=O)c3ccccc3C2=O)cc1` is 2.
Same read-out and setting: the same measure for `O=C(O)c1ccccc1O`: 2.
For the molecule `NC(=O)c1ccc([N+](=O)[O-])cc1Cl`, the inclusion score stood at 2.
Same read-out and setting: the same measure for `CC(=O)Oc1cccc(O)c1`: 2; for `Cn1c(=O)c2c(ncn2C)n(C)c1=O`: 2.
Still for that read-out and setting: the same measure for `O=C(O)c1ccc(S(=O)(=O)N(Cl)Cl)cc1`: 2; for `C=CCc1ccc(O)c(OC)c1`: 2; for `CCCCC1C(=O)N(c2ccccc2)N(c2ccccc2)C1=O`: 2.
The same measure, in the same setting: the same measure for `NC(Cc1ccc(Cl)cc1)C(=O)O` (stereo unspecified): 2.
`CCOC(N)=O` yielded an inclusion score of 2.
The same measure, in the same setting: the figure for `CCN(CC)C(=O)c1cccc(C)c1` is 2; for `CCCCCC(C)N` (stereo unspecified) it is 2; for `CC(=O)Oc1ccccc1C(=O)O` it is 2.
On the same count and under the same terms, the same measure for `CC(=O)NCCCCCC(=O)O`: 2; for `O=C1c2cccc(O)c2C(=O)c2c(O)cccc21`: 2; for `O=C1c2c(O)cccc2Cc2cccc(O)c21`: 2.
Same read-out and setting: the figure for `NS(=O)(=O)c1cc2c(cc1Cl)NC(C1CC3C=CC1C3)NS2(=O)=O` (stereo unspecified) is 2; for `NC(=O)c1ncn([C@@H]2O[C@H](CO)[C@@H](O)[C@H]2O)n1` it is 1.5.
Molecule `O=C(O)CCCCCCCC(=O)O` came in with an inclusion score of 2.

The next assay is described as follows: suppressors of polyglutamine aggregation in yeast, 75Q-TubH (AID 1616). The following applies: S. cerevisiae 75Q-TubH polyglutamine aggregation suppression; stronger effect = higher value.
`CC1=C(C(=O)O)N2C(=O)[C@@H](NC(=O)[C@H](N)C3=CCC=CC3)[C@H]2SC1`: the aggregation suppression score was 1.56.
Still for that read-out and setting: the figure for `CN1CCCN=C1COC(=O)C(O)(c1ccccc1)C1CCCCC1` (stereo unspecified) is 1.26; for `CNC[C@H](O)c1cccc(O)c1` it is 1.2; for `COc1ccc(CN(CCN(C)C)c2ncccn2)cc1` it is 1.43.
The same measure, in the same setting: the same measure for `N=C(N)N`: 0.901.
Still for that read-out and setting: the same measure for `CC(=O)N[C@@H](CS)C(=O)O`: 1.2; for `NCCCC(=O)O`: 0.665.
Molecule `CO[C@@H]1[C@@H](OC(N)=O)[C@@H](O)[C@H](Oc2ccc3c(O)c(NC(=O)c4ccc(O)c(CC=C(C)C)c4)c(=O)oc3c2C)OC1(C)C` gave an aggregation suppression score of 0.623.
On the same count and under the same terms, the same measure for `CC1(C)S[C@@H]2[C@H](NC(=O)C(C(=O)O)c3ccccc3)C(=O)N2[C@H]1C(=O)O` (stereo partly specified): 1.65; for `OC[C@H]1O[C@@H](O[C@@H]2[C@@H](CO)O[C@](O)(CO)[C@H]2O)[C@H](O)[C@@H](O)[C@H]1O`: 0.924.
The molecule `NC[C@H](O)c1ccc(O)c(O)c1` showed an aggregation suppression score of 1.39.
Still for that read-out and setting: the figure for `NC(=O)NC(=O)Cc1ccccc1` is 1.17; for `S=P(N1CC1)(N1CC1)N1CC1` it is 0.449; for `CN(C)/N=N/c1nc[nH]c1C(N)=O` it is 1.16.
Still for that read-out and setting: the figure for `NC(=O)NO` is 1.3; for `O=C(O)P(=O)(O)O` it is 1.5.
The same measure, in the same setting: the figure for `Nc1c2c(nc3ccccc13)CCCC2O` (stereo unspecified) is 0.587.
As to `O=c1cc[nH]c(=S)[nH]1`, the aggregation suppression score amounted to 1.48.
Same read-out and setting: the figure for `Cc1c(C(N)=O)cc([N+](=O)[O-])cc1[N+](=O)[O-]` is 0.968; for `COc1ccc(C2C(=O)c3ccccc3C2=O)cc1` it is 0.401; for `O=C(O)c1ccccc1O` it is 0.863.
On the same count and under the same terms, the same measure for `NC(=O)c1ccc([N+](=O)[O-])cc1Cl`: 1.31; for `CC(=O)Oc1cccc(O)c1`: 0.901; for `Cn1c(=O)c2c(ncn2C)n(C)c1=O`: 1.18.
The same measure, in the same setting: the same measure for `O=C(O)c1ccc(S(=O)(=O)N(Cl)Cl)cc1`: 1.13; for `C=CCc1ccc(O)c(OC)c1`: 1.76; for `CCCCC1C(=O)N(c2ccccc2)N(c2ccccc2)C1=O`: 0.296.
The molecule `NC(Cc1ccc(Cl)cc1)C(=O)O` (stereo unspecified) displayed an aggregation suppression score of 1.23.
On the same count and under the same terms, the same measure for `CCOC(N)=O`: 1.21.
Still for that read-out and setting: the same measure for `CCN(CC)C(=O)c1cccc(C)c1`: 1.01.
Regarding `CCCCCC(C)N` (stereo unspecified), the aggregation suppression score was 0.962.
Still for that read-out and setting: the same measure for `CC(=O)Oc1ccccc1C(=O)O`: 1.28; for `CC(=O)NCCCCCC(=O)O`: 1.24; for `O=C1c2cccc(O)c2C(=O)c2c(O)cccc21`: 0.219.
Still for that read-out and setting: the figure for `O=C1c2c(O)cccc2Cc2cccc(O)c21` is 1.2; for `NS(=O)(=O)c1cc2c(cc1Cl)NC(C1CC3C=CC1C3)NS2(=O)=O` (stereo unspecified) it is 0.424.
On the same count and under the same terms, the same measure for `NC(=O)c1ncn([C@@H]2O[C@H](CO)[C@@H](O)[C@H]2O)n1`: 1.25.
For `O=C(O)CCCCCCCC(=O)O`, the aggregation suppression score is 0.919.

These data come from PubChem BioAssay.
